PMC4336329 (PLoS ONE, 2015)
In all, about 310,000 compounds went through this assay and about 14,000 (4.5%) showed an effect of 50% or more. Effects have a minus sign here. The entries come from a sample that favours strong results as a whole.

biological target: human ether-à-go-go-related gene (hERG) potassium channel (human, UniProt Q12809); test: primary screen, population patch clamp on CHO cells stably expressing hERG; higher = less effect of the substance
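Further: peak tail current of the secondary pulse compared with the same well before compound.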

human ether-à-go-go-related gene (hERG) potassium channel, sequence (Q12809 whole entry, looked up): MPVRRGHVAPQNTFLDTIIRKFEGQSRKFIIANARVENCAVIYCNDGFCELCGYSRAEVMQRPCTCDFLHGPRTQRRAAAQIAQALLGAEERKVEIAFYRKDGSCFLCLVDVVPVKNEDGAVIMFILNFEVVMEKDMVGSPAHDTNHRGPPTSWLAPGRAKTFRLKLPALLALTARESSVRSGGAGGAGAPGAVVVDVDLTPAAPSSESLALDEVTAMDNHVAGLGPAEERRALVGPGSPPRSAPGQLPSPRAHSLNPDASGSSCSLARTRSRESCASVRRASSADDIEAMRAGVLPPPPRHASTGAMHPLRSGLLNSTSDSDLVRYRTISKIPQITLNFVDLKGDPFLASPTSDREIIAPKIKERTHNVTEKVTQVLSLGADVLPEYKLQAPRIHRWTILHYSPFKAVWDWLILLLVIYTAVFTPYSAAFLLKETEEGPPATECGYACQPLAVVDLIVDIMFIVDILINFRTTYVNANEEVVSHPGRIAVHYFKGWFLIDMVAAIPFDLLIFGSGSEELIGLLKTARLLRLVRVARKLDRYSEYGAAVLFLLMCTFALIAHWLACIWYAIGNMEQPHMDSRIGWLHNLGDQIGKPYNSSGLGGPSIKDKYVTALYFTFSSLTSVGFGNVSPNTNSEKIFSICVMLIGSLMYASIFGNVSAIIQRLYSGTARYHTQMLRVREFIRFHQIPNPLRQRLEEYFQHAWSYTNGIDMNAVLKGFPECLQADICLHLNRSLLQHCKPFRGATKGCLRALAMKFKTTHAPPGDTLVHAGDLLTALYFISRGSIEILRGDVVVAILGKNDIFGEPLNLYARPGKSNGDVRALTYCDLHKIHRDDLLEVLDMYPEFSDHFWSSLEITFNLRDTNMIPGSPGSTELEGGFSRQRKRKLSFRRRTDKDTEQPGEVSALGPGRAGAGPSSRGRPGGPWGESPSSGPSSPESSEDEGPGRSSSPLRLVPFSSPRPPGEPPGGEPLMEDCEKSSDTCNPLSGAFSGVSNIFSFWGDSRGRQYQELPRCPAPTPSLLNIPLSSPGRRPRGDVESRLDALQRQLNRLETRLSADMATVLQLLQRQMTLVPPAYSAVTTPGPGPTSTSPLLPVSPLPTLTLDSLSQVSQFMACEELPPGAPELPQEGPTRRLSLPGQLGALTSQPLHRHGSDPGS

| SMILES | hERG current change (%, negative = inhibition) at 10uM [%] |
| --- | --- |
| O=C(CN1CC[n+]2c(-c3cccs3)csc21)c1ccc(-c2ccccc2)cc1.[Br-] | -54.3 |
| COc1ccc(OC)c(S(=O)(=O)NCc2ccccn2)c1 | 11.9 |
| COCCNC(=O)COc1ccc(C)c(C)c1 | 3.36 |
| CSc1ncc(Cl)c(C(=O)Nc2ccc(C)c(C)c2)n1 | 13.4 |
| CCOC(=O)C1CCN(C(=O)c2sc3nc(-c4ccc(F)cc4)cn3c2C)CC1 | -60.5 |
| CCn1c(SCC(=O)Nc2ccc3c(c2)OCO3)nc2c1c(=O)n(C)c(=O)n2C | -0.539 |
| CC(C)(C)OC(=O)N/N=C/c1cn(-c2ccccc2)nc1-c1cccnc1 | -49.3 |
| COc1ccc(CCNC(=O)C(=O)NCC2OCCN2S(=O)(=O)c2ccc(Br)cc2)cc1 (stereo not shown) | -7.02 |
| O/N=C/C1=C(Cl)c2ccccc2CC1 | -4.9 |
| COc1ccc(/C=N/OCC(=O)N2CC3(C)CC2CC(C)(C)C3)cc1OC (stereo not shown) | -3.72 |
| CC(=O)C1=C(O)C(=O)N(c2cccc(Br)c2)C1c1ccccc1Cl (stereo not shown) | -4.7 |
| Nc1nc(Nc2cccc(F)c2)nc(N2CCOCC2)c1[N+](=O)[O-] | -26.7 |
| COc1ccc(/C=C2\SC(=S)N(NS(=O)(=O)c3ccccc3)C2=O)c(OC)c1 | -33.1 |
| Cn1ncc([N+](=O)[O-])c1C(=O)Nc1nc2ccccc2n1CCN1CCCCC1 | -25.1 |
| COCCN(C(=O)CCCC(=O)Nc1ccccn1)C(C(=O)NC1CCCC1)c1ccc(C)cc1 (stereo not shown) | -5.66 |
| CCCN1CCN(CCCNC(=O)Cn2cc3c(n2)CCCC3)CC1 | -7.41 |
| COc1cc(C)c(CN2CCN(CC(=O)Nc3ccccc3C(=O)NC3CC3)CC2)cc1OC | -80.1 |
| O=C(CCC(=O)N1CCOc2ccc(Cl)cc21)NCc1ccccc1 | -21.7 |
| CCCCOc1ccc(NC(=O)C(=O)NCCC2=CCCCC2)cc1 | 2.25 |
| Brc1ccc2c(c1)OCCOCCOc1cc(Br)ccc1OCCOCCOCCO2 | -4.86 |
| Cc1ccc(CNc2ccc3c(c2)ncn3C)cc1 | -33.8 |
| CN1CC(C(=O)c2ccc(Cl)cc2)C(c2ccc(Cl)cc2Cl)C1 (stereo not shown) | -49.2 |

| SMILES | hERG current change (%, negative = inhibition) at 10uM [%] |
| --- | --- |
| O=C(COc1ccc(-c2ccccc2)cc1)N1CCN(C(=O)c2cccs2)CC1 | -41.8 |
| Cc1cc(Nc2ccc3c(c2)OCCO3)c2ccccc2n1.Cl | -56.1 |
| CCCCCCCn1c2c(c(=N)c3ccccc31)CCC2.I | -81.4 |
| COc1ccc(N=C2SCC(c3ccc(C)cc3)=NN2CCO)cc1 | -9.63 |
| COc1cccc(C(=O)NN2C(=S)N(c3ccccc3)C(=O)C2CC(N)=O)c1 (stereo not shown) | 16.2 |
| COC(=O)CN(C)C(=O)c1ccc(OC)c(OC2CCN(C(C)C)CC2)c1 | 13.1 |
| COCCCNC(=O)CN(c1cc(Cl)ccc1OC)S(C)(=O)=O | 17.4 |
| CCOC(=O)C1CCN(c2cc3c(cc2NC(=O)c2cc(OC)ccc2Br)n(C)c(=O)n3C)CC1 | 0.12 |
| C=CCN1C(=O)CSc2ccc(C(=O)NCc3ccc(F)cc3)cc21 | -21.3 |
| CC(=O)Nc1ccc(S(=O)(=O)N2CCN(Cc3cccs3)CC2)cc1.O=C(O)C(=O)O | -7.69 |
| Cc1ccc(NC(=O)Cn2c(CCC(=O)O)ccc2-c2cccs2)cc1Cl | -75.3 |
| CCn1c2ccccc2c2cc(NC(=O)COC(=O)c3cc(OC)c(OC)cc3OC)ccc21 | -3.41 |
| Cc1ccc2nsnc2c1S(=O)(=O)Nc1ccccc1C(=O)O | -7.06 |
| Cc1cccc(NC(=O)CSCC(=O)Nc2cc(S(=O)(=O)N3CCOCC3)ccc2OC(C)C)c1 | -87.2 |
| N#Cc1ccc(-c2csc(NNC(=O)c3ccccc3)n2)cc1 | 0.0899 |
| CC(C)[C@H](NS(=O)(=O)c1ccc(Cl)cc1)C(=O)OCC(=O)c1c(N)n(C)c(=O)n(C)c1=O | -39.9 |
| Cc1ccccc1OCC(=O)NNC(=O)c1cc(S(=O)(=O)N(C)C)ccc1N1CCCC1 | 0.0569 |
| CCN(CC)CCCNC(=O)c1cc2c(-c3cccc(OC)c3)nn(C)c2s1 | -44.7 |
| O=C(C1=C[C@H](c2ccc(Br)cc2)C[C@H](OCc2ccc(CO)cc2)O1)N1CCN(Cc2ccc3c(c2)OCO3)CC1 | -19.8 |
| COc1cccc(OC)c1OCCOCCN1CCN(C)CC1 | 20.8 |
| CCCCNC(=O)CC1N=C2c3ccccc3N=C(SCC(=O)Nc3cccc(OC)c3)N2C1=O (stereo not shown) | -10.6 |
| c1ccc(N2CCN(c3nc(-c4ccccn4)nc4ccccc34)CC2)cc1 | -73.9 |

| SMILES | hERG current change (%, negative = inhibition) at 10uM [%] |
| --- | --- |
| CN(CC(=O)Nc1cccc(F)c1)C(=O)c1ccc(N2CCCC2)c([N+](=O)[O-])c1 | -46.7 |
| CCOCCCNC(=O)c1ccc(OC)c(OC2CCN(C(C)C)CC2)c1 | 10.7 |
| O=C(NCC(=O)N1CCOCC1)OCc1ccccc1 | -30.8 |
| COc1ccc(NC(C)=O)cc1NC(=O)CN1CCN(c2ccccn2)CC1 | 10.3 |
| CC(=O)c1c(C)[nH]c(C(=O)OCc2ccccc2)c1C | -3.71 |
| CCOC(=O)c1sc(N(Cc2ccccc2)C(=O)COC(=O)c2ccccc2O)nc1C | -5.14 |
| CCCCCCCN1CCC(=O)N([C@H](CO)CC(C)C)CC1 | -63 |
| O=C(Nc1ccc(Cl)cc1F)c1cccc2ccccc12 | 12.2 |
| COc1ccc(N(C(=O)c2cnsn2)C(C(=O)NC2CCCCC2)c2ccncc2)cc1 (stereo not shown) | -26.7 |
| Cc1ccc2nc(N/N=C/c3ccccc3F)nc(-c3ccccc3)c2c1 | 0.778 |
| CCOC(=O)CNC(=O)c1ccc2[nH]c3c(c2c1)CCCC3 | 11.5 |
| O=C(c1ccccc1)c1cn[nH]c1-c1ccccc1O | 5.65 |
| O=C(NC1CCS(=O)(=O)C1)c1ccc(S(=O)(=O)N2CCCCC2)cc1 (stereo not shown) | 1.86 |
| O=C(CCCOc1ccccc1)Nc1nncs1 | -5.59 |
| O=c1[nH]c2ccc(Cl)cc2c(O)c1Cc1ccccc1 | 12.6 |
| CC(C)=CCN1CCN(C/C(Cl)=C/c2ccccc2)CC1CCO (stereo not shown) | -26.9 |
| O=C(Nc1ccccc1)OCCOc1cccc(Br)c1 | 1.49 |
| Cl.O=C(CCN1CCc2ccccc2C1)c1ccc2c(c1)OCCO2 | -32.2 |
| Cc1ccc2c(c1)C(c1ccccc1)N(C(=O)c1cccc([N+](=O)[O-])c1)CC(=O)N2 (stereo not shown) | -55.6 |
| COCCCNC(=O)CS(=O)(=O)Cc1nc(-c2cccc(OC)c2)oc1C | 7.73 |
| CCOc1ccc(OCC(=O)Nc2ccc(S(=O)(=O)Nc3cc(C)nc(C)n3)cc2)cc1 | 16.4 |
| CC(NC(=O)C1CCCN(S(=O)(=O)c2cccs2)C1)c1ccccc1 (stereo not shown) | 6.73 |

| SMILES | hERG current change (%, negative = inhibition) at 10uM [%] |
| --- | --- |
| Cl.Nc1ccc2c(c1)OCCOCCOCCOCCOCCO2 | -33.5 |
| CN(C)CCCN(C(=O)COc1ccc(Cl)cc1)c1nc2cc3c(cc2s1)OCCO3.Cl | -55 |
| COC(=O)c1ccc(CSc2nnc3n(Cc4ccccc4OC)c(=O)c4ccccc4n23)o1 | -19.3 |
| Cc1ccc(S(=O)(=O)N(CC(=O)Nc2ccccc2C(=O)O)c2ccc(Cl)cc2)cc1 | 13.6 |
| N#Cc1nc(COc2ccc(F)cc2)oc1NCCCn1ccnc1 | -64.2 |
| COc1ccc(-n2ncc3c2CC(C)(C)CC3NC(=O)CCc2c(C)noc2C)cc1 (stereo not shown) | -21.7 |
| O=C(CCNc1ccc(Cc2ccncc2)cc1)c1ccc([N+](=O)[O-])cc1 | -56.8 |
| O=C(/C=C/c1cccc([N+](=O)[O-])c1)N1CCN(c2ccccc2F)CC1 | -38.9 |
| COc1ccc(N2CCN(c3nc(NCCc4ccc(OC)c(OC)c4)nc(OC)n3)CC2)cc1 | -78.3 |
| CN1CCN(C(=O)/C(=C/c2ccc(F)cc2)NC(=O)c2ccccc2)CC1 | -77.8 |
| COc1ccc(C(=O)/C=C2\Sc3ccccc3N2C)cc1 | 11.1 |
| Cc1ccc2c(c1)c1c3n2CCN(CC(N)=O)C3CCC1 (stereo not shown) | 25.6 |
| COc1ccccc1NS(=O)(=O)c1cc2c(cc1C)NC(=O)CO2 | -7.43 |
| CCN(CC)CCCNC(=O)C1CCC(=O)N(c2ccc(OC)cc2)C1c1ccc(F)cc1 (stereo not shown) | 1.14 |
| Cc1ccc(S(=O)(=O)N2CCN(Cc3ccccc3)CC2)cc1 | -9.58 |
| Cc1nc2nc[nH]n2c(=O)c1CCOC(=O)c1ccccc1F | 20.7 |
| CCn1c(-c2cccnc2)n[nH]c1=S | 0.542 |
| CC(C)(C)C1CCC(=NNC(=O)C2COc3ccccc3O2)CC1 (stereo not shown) | 0.995 |
| CC(C)Sc1cc(N2CCOCC2)nc(-c2ccccc2)n1 | 2.76 |
| CS(=O)(=O)Nc1ccc(C2=NN(C(=O)c3cccc(F)c3)C(c3cccs3)C2)cc1 (stereo not shown) | -53.8 |
| O=S(=O)(c1ccccc1)N1CCN(Cc2ccc(Cl)cc2)CC1 | -22.7 |
| Cc1ccc(/C=C/C(=O)N(Cc2cccs2)C2CCS(=O)(=O)C2)cc1 (stereo not shown) | -79 |
